Rows were chosen to be rich in hits. Some 3.1% of all compounds tested hit in one or more screens of this group.
EWS-Fli block: blocks EWS/Fli oncoprotein-driven transcription; A673 NR0B1-luciferase reporter, viability-normalised; inhibition, % at 12.6 µM; 0.67% of 350,000 active;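 active means mean inhibition of at least 50% after viability correction, with every replicate also passing that limit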;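 further: firefly luciferase signal divided by Alamar Blue viability fluorescence both relative to DMSO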
PAX8 reporter: inhibitors of PAX8 transcriptional activity in RMG-I cells; RMG-I TPO-luciferase reporter, SteadyGlo, 24 h; inhibition, % at 12.6 µM; 1.2% of 360,000 active; AID 652154;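 active means mean replicate inhibition at least 60% with every replicate also reaching 60%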;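 further: luciferase light reporting Pax8 driven TPO promoter activity; plate controls were median of neutral control wells for no effect and mitoxantrone controls for full effect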
miR-122 sensor: blocks miR-122 activity in Huh7 sensor cells; Huh7 miR-122 Renilla luciferase sensor, 48 h; neutral wells = 0, positive control = 100; activation (reporter increase), % at 12.5 µM; 0.3% of 340,000 active; AID 602342;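 active means mean replicate activation score at least 90 and every replicate individually at or above 90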;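 further: higher luciferase means less miR-122 activity so hits act as miR-122 inhibitors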
Env fusion inh: inhibitors of HIV Env-mediated cell fusion. HeLa-JRFL Env/CEM21 cell fusion, luciferase. inhibition, % at 12.3 µM. 1.1% of 360,000 active;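 active means mean replicate inhibition score of at least 50 and every replicate individually at or above 50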;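 further: 0% = plate neutral controls and 100% = maraviroc near 300 nM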
INS-1E GSIS act: primary screen for activators of insulin secretion dependent on glucose, INS-1E cells, GLuc reporter luminescence; INS-1E GLuc reporter insulin secretion, 2-3 h; AID 743287; activation, % at 16.6 µM; 0.61% of 370,000 active;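 active means lowest replicate activation of at least 40%, so every replicate reaches that level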;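 further: 0% = median of neutral control wells and 100% = median of IBMX positive control wells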
C2C12 statin: protects C2C12 myotubes from simvastatin toxicity; rescue of ATP level, % at 7.49 µM; 0.78% of 330,000 active; ATP luminescence, 48 h; scaled: DMSO 0, geranylgeraniol control 100;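 active means mean ATP rescue above about 67%, or every replicate alone reaching that limit, limit read from the data, passing the limit was not always enough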;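 further: myotubes were challenged with 10 µM simvastatin during compound exposure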
Numbers without * were called inactive; ? = inconclusive; . = no result shown; [ ] = remark or other dose.

SMILES | EWS-Fli block | PAX8 reporter | miR-122 sensor | Env fusion inh | INS-1E GSIS act | C2C12 statin
CN1C/C(=C\c2ccc(N3CCOCC3)cc2)C(=O)/C(=C/c2ccc(N3CCOCC3)cc2)C1 | . | . | 22 | . | 12 | 5
CCOC(=O)c1c(C)oc2ccc(O)c(CN(C)C)c12 | . | . | -3 | . | . | -9
CCCNC(=O)Nc1ccc2c(c1)C(=O)N(C)C[C@H](OC)[C@@H](C)CN(CCC)[C@H](C)CO2 | -13 | -12 | . | -8[16.7 µM] | -4 | -22
CCc1nc(N)nc(N)c1-c1ccc(Cl)c([N+](=O)[O-])c1 | 22 | 39 | . | 6 | 21 | .
CN(Cc1cnc2nc(N)nc(N)c2n1)c1ccc(C(=O)NC(CCC(=O)O)C(=O)O)c2ccccc12 (stereo not drawn) | 44 | 54 | -2 | 64* | 28 | .
COC(=O)c1ccc(CSc2nc3ccccc3[nH]2)o1 | . | -32 | 2 | 18 | . | -8
C[C@H]1CN([C@@H](C)CO)S(=O)(=O)c2ccc(C#Cc3ccncc3)cc2O[C@H]1CN(C)C(=O)C1CCCCC1 | 6 | 76* | 36[16.7 µM] | 27[16.7 µM] | -15 | -53
Cc1ccc(S(=O)(=O)Nc2ccc3c(c2)C(=O)N([C@@H](C)CO)C[C@H](C)[C@H](CN(C)Cc2ccncc2)OCCCC[C@H](C)O3)cc1 | 9 | 11 | 10[16.7 µM] | -6[16.7 µM] | -16 | .
COCc1cc(C)nc(N2CCN(Cc3ccccc3)CC2)c1C#N | . | . | -2 | . | 37 | 106*
CC(Oc1ccc2ccc(=O)oc2c1)C(=O)NCCN1CCOCC1 (stereo not drawn) | . | -20 | 0 | 65* | 14 | -2
CC1CCN(Cc2c(C(=O)N/N=C/c3ccccc3O)nnn2-c2nonc2N)CC1 | -2 | 46 | 5 | 63* | -12 | 36
Cc1noc(C)c1NC(=O)N(C)C[C@@H]1OCCCC[C@@H](C)Oc2ccc(NS(C)(=O)=O)cc2C(=O)N([C@H](C)CO)C[C@@H]1C | -7 | -20 | 5[16.7 µM] | -27[16.7 µM] | 12 | .
CCn1cc([N+](=O)[O-])c(C(=O)Nc2ccn(Cc3ccccc3F)n2)n1 | . | . | 0 | -19 | -4 | 5
C[C@H]1CN([C@@H](C)CO)C(=O)c2c(c3ccccc3n2C)-c2ccccc2CO[C@H]1CN(C)S(=O)(=O)c1ccc(C(F)(F)F)cc1 | 11 | 85* | . | . | -4 | .
C=CCNc1sc(C(=O)C2CC2)c(N)c1C#N | . | . | 4 | . | 65* | 2
COc1ccc2[nH]c3c(C)c4ccncc4c(C)c3c2c1 | 59* | . | -20 | . | . | -418
C[C@H]1CCCCO[C@H](CN(C)C(=O)Nc2ccccc2)[C@@H](C)CN([C@@H](C)CO)C(=O)c2cc(NS(=O)(=O)c3ccc(Cl)cc3)ccc2O1 | 4 | 54 | 4[16.7 µM] | -22[16.7 µM] | 7 | .
CC(C)(C)n1nnnc1C(c1cccnc1)N1CCN(c2ccccc2)CC1 (stereo not drawn) | . | . | 4 | . | . | -14
Cc1cc(S(=O)(=O)Nc2nc(CN3CCOCC3)nc3sc4c(c23)CCCC4)ccc1F | . | . | 4 | . | . | 121*
C[C@@H]1CCCCO[C@@H](CN(C)Cc2ccccc2)[C@@H](C)CN([C@H](C)CO)C(=O)c2cc(NC(=O)Nc3ccc4c(c3)OCO4)ccc2O1 | -5 | 5 | 3[16.7 µM] | -35[16.7 µM] | -36 | ?
CCN(CC)C(=O)[C@H]1C[C@H](CC(=O)NCC23CC4CC(CC(C4)C2)C3)C(=O)N2CCc3c([nH]c4ccc(Cl)cc34)[C@]12C | -1 | 41 | -16 | 65* | -19 | 5
CCN1C(=O)[C@@H]2[C@@H](c3ccc(-c4ccc(Cl)c(Cl)c4)c(OC)c3)N3CCC[C@@]3(C(=O)OC)[C@@H]2C1=O | 4 | 70* | -5 | -1 | . | -21
CCn1c(C)cc2c(c1=O)C(c1ccncc1)C(C#N)=C(N)O2 (stereo not drawn) | . | . | -14 | -28 | . | 23
CCN=C1S/C(=C/c2ccc(-c3ccc(Cl)cc3C(=O)O)o2)C(=O)N1CC | 4 | 1 | . | 12 | 88* | -7
O=S(=O)(Nc1ccccc1)c1ccc(F)cc1 | . | . | . | -21 | . | .
Cc1ccc(-c2cnc3c(c2)C(=O)N([C@H](C)CO)C[C@H](C)[C@H](CN(C)CC2CCOCC2)O3)cc1 | -6 | . | 4[16.7 µM] | 2[16.7 µM] | -1 | -16
CNC(=O)c1ccc(-c2cc3onc(-c4ccccc4)c3c(=O)n2C)cc1 | -133 | -108 | -6 | 4 | -23 | 9
CCOC(=O)c1sc2ccccc2c1OC(=O)c1ccccc1OC | 3 | 60* | -4 | -13 | -3 | -2
O=C(C1CCCC1)N1CC2(C1)[C@@H](c1ccccc1)[C@H](CO)N2C(=O)NC1CCCC1 | 8 | . | . | . | 2 | .

Source: PubChem BioAssay (Broad Institute)
